According to PubChem BioAssay (NCI):
The panel holds about 83,000 compounds, 20% with a hit somewhere; the sample as a whole holds those more often.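 48-hour exposure, single concentration, 96-well plates; percent growth endpoint where 0 means no net growth. Active: below 10.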 Activity calls are given as the source filed them.

What follows are molecules tested on SK-MEL-28 melanoma (assay: NCI-60 one-dose screen, 48 h (100 = growth as untreated, 0 = no growth, -100 = all killed)). Conditions: 10 µM unless noted.
For `Cn1cc(-c2cc3ncnc(Nc4ccc(NC(=O)Nc5cc(C(C)(C)C)on5)cc4)c3s2)cn1`, the growth was 15% (inactive). For `Nc1cc(C(=O)N/N=C\c2ccc(OC(F)F)c(OC3CCCC3)c2)nn1CC(O)c1ccccc1` (stereo not drawn), the growth was 115% (inactive). With `COc1ccc(C2CC(c3cccc(OCCCCOc4cccc(C5=NOC(c6ccc(OC)cc6)C5)c4)c3)=NO2)cc1` (stereo not drawn) the growth was 102% (inactive). In the case of `O=C(COc1ccc(/C=C2\C(=O)Nc3ccc(Cl)cc32)cc1)Nc1ccc(Cl)cc1`, the growth is reported as 78.6% (inactive). In the case of `Cn1cc(-c2nnc(N)nc2-c2c[nH]c3ccc(F)cc23)c2cc(Br)ccc21`, the growth is reported as 60.4% (inactive). For `C[C@H](Nc1ncnc2ccc(-c3cnc(Cl)c(NS(C)(=O)=O)c3)cc12)c1ccccc1`, the growth was -18.2% (active). For `O=C(CSc1nc2ccccc2c(=O)n1CCc1ccccc1)Nc1ccc(S(=O)(=O)Nc2ccc(Cl)nn2)cc1`, the growth was 108% (inactive). In the case of `NS(=O)(=O)c1ccc(Nc2nc(N/N=C/C=C/c3ccccc3)nc(Nc3ccccc3)n2)cc1`, the growth is reported as 60.3% (inactive). With `O=C1[C@H]2Cc3c([nH]c4ccccc34)[C@H](c3ccc(Br)cc3)N2C(=O)CN1C1CCN(CC2CCCCC2)CC1` the growth was 97.6% (inactive). For `CCc1cc2c(cc1Cl)nc1c(=O)[nH]c(=O)nc-1n2CCOCC(C)(C)C`, the growth was 97.2% (inactive). For `COc1ccc(-c2nc(C#N)c(N3CCC(S(=O)(=O)N4CCOCC4)CC3)o2)cc1`, the growth was 99% (inactive). For `COC(=O)c1ccc(NC2=C(Cl)C(=O)c3nc(C)ccc3C2=O)cc1`, the growth was 75.4% (inactive). In the case of `Cc1ccccc1N1CCN(C2=C(Cl)C(=O)c3ncccc3C2=O)CC1`, the growth is reported as 35.9% (inactive).
